{"source": "the supplement of paper PMC10981050"}
{"system": "OCI-AML2", "assay": "cell viability relative to vehicle control; higher = less cytotoxic", "conditions": "10 µM; SRSF2 genotype: P95H/wt", "procedure,_shortened": "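Screening covered the Selleck bioactive, kinase and epigenetic probe libraries, less identity-inconsistent compounds, on CRISPR-edited mutant clones and isogenic wild-type clones of four leukaemia lines. Cells, at 2000 per well in 50 µL medium, received a single 10 µM acoustically dispensed dose. After 48 h the supernatant was removed and CellTiter-Glo luminescence was read. Viability was analysed in Genedata Screener as percent of the on-plate vehicle control.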", "units": {"cell viability": "%"}}
{"smiles": "COCCNC(=O)Nc1ccc2nc(-c3cccs3)c(-c3cccs3)nc2c1", "note": "[ACSS2 inhibitor]", "cell viability": 91.5}
{"smiles": "CC(C)=CCCC(C)(O)C1CCC2(C)C1C(O)CC1C3(C)CCC(O)C(C)(C)C3C(OC3OC(CO)C(O)C(O)C3OC3OC(C)C(O)C(O)C3O)CC12C", "note": "[(20S)Ginsenoside Rg2]", "cell viability": 101}
{"smiles": "COC1C(O)C(O)C(O)C(O)C1O", "note": "(centres undefined) [Sequoyitol]", "cell viability": 99.7}
{"smiles": "CO[C@H]1C[C@H](O[C@H]2[C@H](C)O[C@@H](O[C@@H]3/C(C)=C/C[C@@H]4C[C@@H](C[C@]5(C=C[C@H](C)[C@@H](C6CCCCC6)O5)O4)OC(=O)[C@@H]4C=C(C)[C@@H](O)[C@H]5OC/C(=C\\C=C\\[C@@H]3C)[C@]54O)C[C@@H]2OC)O[C@@H](C)[C@@H]1O", "note": "[Doramectin]", "cell viability": 15.3}
{"smiles": "C[C@H](CCC(=O)O)[C@H]1CC[C@H]2[C@@H]3[C@@H](O)C[C@@H]4C[C@H](O)CC[C@]4(C)[C@H]3CC[C@]12C", "note": "[Ursodiol (Actigal Urso)]", "cell viability": 98.1}
{"smiles": "C/C=C(\\C)C(=O)OC1c2c(ccc3ccc(=O)oc23)OC(C)(C)C1OC(=O)/C(C)=C/C", "note": "(centres undefined) [Praeruptorin B]", "cell viability": 89.5}
{"smiles": "COc1cc([C@@H]2Oc3cc([C@H]4Oc5cc(O)cc(O)c5C(=O)[C@@H]4O)ccc3O[C@H]2CO)ccc1O", "note": "[Silymarin (Silybin B)]", "cell viability": 106}
{"smiles": "CCOC(=O)C1=C(COCCN)NC(C)=C(C(=O)OC)[C@@H]1c1ccccc1Cl", "note": "[Levamlodipine]", "cell viability": 30.2}
{"smiles": "CC1(C)CC[C@]2(C(=O)O)CC[C@]3(C)C(=CC[C@@H]4[C@@]5(C)CC[C@H](O)[C@@](C)(CO)[C@@H]5CC[C@]43C)[C@@H]2C1", "note": "[Hederagenin]", "cell viability": 120}
{"smiles": "O=C(O)[C@]1(Cc2cccc(Nc3nccs3)n2)CC[C@@H](Oc2cccc(Cl)c2F)CC1", "cell viability": 17.8}
{"smiles": "O=C(Oc1cccc(F)c1OC(=O)c1cccc(O)c1)c1cccc(O)c1", "cell viability": 92.6}
{"smiles": "C[C@@H](O)[C@H]1C(=O)N2C(C(=O)O)=C(S[C@@H]3CN[C@H](C(=O)N(C)C)C3)[C@H](C)[C@H]12", "note": "[Meropenem]", "cell viability": 111}
{"smiles": "CC(C)=CCC/C(C)=C/Cc1c(O)c(CC=C(C)C)c2c(c1O)C(=O)C1=C[C@@H]3C[C@H]4C(C)(C)O[C@@](C/C=C(/C)C(=O)O)(C3=O)[C@@]14O2", "note": "[Gambogenic acid]", "cell viability": 0.27}
{"smiles": "CO[C@H]1C(=O)[C@]2(C)[C@@H](OC)C[C@H]3OC[C@@]3(OC(C)=O)[C@H]2[C@H](OC(=O)c2ccccc2)[C@]2(O)C[C@H](OC(=O)[C@H](O)[C@@H](NC(=O)OC(C)(C)C)c3ccccc3)C(C)=C1C2(C)C", "note": "[Cabazitaxel (Jevtana)]", "cell viability": 7.39}
{"smiles": "O=C(CCc1ccc(O)cc1)c1c(O)cc(O)cc1O", "note": "[Phloretin]", "cell viability": 87.5}
{"smiles": "CCCCCCCCCCCCc1ccc(S(=O)(=O)Nc2nncs2)cc1", "cell viability": 98.7}
{"smiles": "COc1cccc2cc(-c3nc([C@H]4CC[C@H](C(=O)O)CC4)n4ncnc(N)c34)[nH]c12", "cell viability": 26.5}
{"smiles": "COc1ccc(C[C@H](N)C(=O)N[C@H]2[C@@H](O)[C@H](n3cnc4c(N(C)C)ncnc43)O[C@@H]2CO)cc1", "note": "[Puromycin 2HCl]", "cell viability": 0.26}
{"smiles": "COc1cc(-c2oc3cc(O)cc(O)c3c(=O)c2O[C@@H]2O[C@H](CO[C@@H]3O[C@@H](C)[C@H](O)[C@@H](O)[C@H]3O)[C@@H](O)[C@H](O)[C@H]2O)ccc1O", "note": "[Narcissoside]", "cell viability": 103}
{"smiles": "C[C@]12CC[C@@H]3c4ccc(OC(=O)c5ccccc5)cc4CC[C@H]3[C@@H]1CC[C@@H]2O", "note": "[Estradiol Benzoate]", "cell viability": 58.4}
{"smiles": "CCCC(=O)NCCc1csc(-c2ccc(Cl)cc2)n1", "note": "[Azoramide]", "cell viability": 71.1}
{"smiles": "C=C[C@]1(C)C[C@@H](OC(=O)CS[C@@H]2C[C@H]3CC[C@@H](C2)N3C)[C@]2(C)[C@H](C)CC[C@]3(CCC(=O)[C@H]32)[C@@H](C)[C@@H]1O", "note": "[Retapamulin]", "cell viability": 75.8}
{"smiles": "Cc1cnc(C(=O)O)c[n+]1[O-]", "note": "[Acipimox]", "cell viability": 105}
{"smiles": "CC(=O)Nc1cccc(-n2c(=O)n(C3CC3)c(=O)c3c(Nc4ccc(I)cc4F)n(C)c(=O)c(C)c32)c1", "cell viability": 39.8}
{"smiles": "CCN(CC)CC(=O)Nc1c(C)cccc1C", "note": "[Lidocaine (Alphacaine)]", "cell viability": 101}
{"smiles": "Cc1nc(Nc2n[nH]c3c2CN(C(=O)N[C@H](CN(C)C)c2ccccc2)C3(C)C)c2sccc2n1", "cell viability": 0.9}
{"smiles": "Cc1ccccc1C(=O)Nc1ccc(C(=O)N2CCCC(N(C)C)c3ccccc32)cc1", "note": "(centres undefined) [Mozavaptan]", "cell viability": 95.5}
{"smiles": "NS(=O)(=O)c1cc2c(cc1Cl)N=CNS2(=O)=O", "note": "[Chlorothiazide]", "cell viability": 93.7}
{"smiles": "CCCn1/c(=N/C(=O)c2cccc(C(N)=O)c2)[nH]c2ccccc21", "note": "[Takinib]", "cell viability": 74.7}
